The text below walks through data of PubChem BioAssay.

Test [1] can be described thus: inhibitors of TNFa-induced NFkB p65 translocation, primary screen, imaging, HUVEC, MLSMR starter and 10KST1 sets (AID 438;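 active = inhibition above 20% together with a positive visual image hit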;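 also: compound added about 3h40 before a 20 min TNFalpha stimulation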;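 as to inhibition: signal is the nuclear over cytoplasmic p65 intensity ratio per well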). Conditions: HUVEC TNFa-induced p65 nuclear translocation; cell count: measured here: nuclei count (cytotoxicity indicator), at 2.08 µM; inhibition: at 2 µM, stronger effect = higher value, 0% TNFa-plus-vehicle, 100% no-TNFa wells.
Test [2] is described as follows: reduction of polyQ htt aggregates in cells – imaging, exon1htt(103Q)mCFP cells, high-content imaging, primary screen (AID 483;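 active = visual image review flags a hit and inhibition of aggregation exceeds 20%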;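 also: compound exposure lasted 3 days before fixation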;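 as to nuclei count: percent of the per-plate median nuclei count of sample wells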). Conditions: exon1htt(103Q)mCFP cell line, aggregate imaging, at 2 µM; inhibition of aggregation: stronger effect = higher value; nuclei count: measured here: cell count, toxicity.
The nature of test [3]: endothelial E-selectin expression blockers – imaging, HUVEC, immunofluorescence, MLSMR starter and 10KST1 sets, primary screen (AID 487;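 active = visually confirmed hit in the image check and inhibition above 20%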;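 as to inhibition: signal is fraction of cell area covered by stained E-selectin grains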;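 as to nuclei count: 100% = median nuclei count of all wells on the same plate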). The note with it: HUVEC TNFalpha-induced E-selectin immunofluorescence imaging, at 2 µM; inhibition: stronger effect = higher value; nuclei count: measured here: cell number, toxicity.
The target in test [4] is Voltage-gated potassium channel subunit beta-2 (Rattus norvegicus) (UniProt P62483). Nature of the test: inhibitors of rat Kvbeta2 reductase activity – biochemical, NADPH fluorescence, primary screen (AID 622;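 active = fluorescence slope higher than the sample average by over 3 SD, cut at about -0.22 in these data, passing the limit was not always enough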;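 also: slope of raw intensity against log time taken from 70 to 1610 s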). The note with it: recombinant KvBeta, 4-cyanobenzaldehyde reduction, at 10 µM, stronger effect = higher value.
Voltage-gated potassium channel subunit beta-2 (Rattus norvegicus), sequence (P62483 whole entry, looked up): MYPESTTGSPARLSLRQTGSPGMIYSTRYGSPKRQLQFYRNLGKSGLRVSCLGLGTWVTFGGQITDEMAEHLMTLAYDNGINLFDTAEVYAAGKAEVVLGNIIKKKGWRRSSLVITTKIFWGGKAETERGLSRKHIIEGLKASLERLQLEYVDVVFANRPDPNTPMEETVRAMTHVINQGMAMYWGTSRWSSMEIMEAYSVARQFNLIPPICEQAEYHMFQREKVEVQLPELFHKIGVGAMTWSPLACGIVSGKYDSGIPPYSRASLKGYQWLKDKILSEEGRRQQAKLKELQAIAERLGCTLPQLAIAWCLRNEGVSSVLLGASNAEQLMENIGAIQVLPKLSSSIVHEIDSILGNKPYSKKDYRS
Test [5] shares this target. Nature of the test: enhancers of rat Kvbeta2 NADPH turnover – biochemical, NADPH fluorescence, primary screen (AID 623;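 active = NADPH fluorescence slope more negative than the mean of all samples by about 3 SD, 99.7% confidence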;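 also: fluorescence intensity change per second fitted from 20 to 320 s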). Conditions: Recombinant KvBeta, NADPH fluorescence decrease slope, 10 min; at 10 µM; stronger effect = lower value.
In test [6] the target is Alpha-2C adrenergic receptor (Homo sapiens) (UniProt P18825). As to the kind of experiment: compounds altering alpha2C-coupled GIRK flux – cell-based, HEK293 alpha2C/GIRK1/2, thallium flux, primary screen (AID 624).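 Also: slope of fluorescence ratio to pre-addition baseline per second over 15 to 24 s.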 The note with it: thallium flux BTC fluorescence, at 10 µM, actives lie on both sides.
Alpha-2C adrenergic receptor (Homo sapiens), sequence (P18825 whole entry, looked up): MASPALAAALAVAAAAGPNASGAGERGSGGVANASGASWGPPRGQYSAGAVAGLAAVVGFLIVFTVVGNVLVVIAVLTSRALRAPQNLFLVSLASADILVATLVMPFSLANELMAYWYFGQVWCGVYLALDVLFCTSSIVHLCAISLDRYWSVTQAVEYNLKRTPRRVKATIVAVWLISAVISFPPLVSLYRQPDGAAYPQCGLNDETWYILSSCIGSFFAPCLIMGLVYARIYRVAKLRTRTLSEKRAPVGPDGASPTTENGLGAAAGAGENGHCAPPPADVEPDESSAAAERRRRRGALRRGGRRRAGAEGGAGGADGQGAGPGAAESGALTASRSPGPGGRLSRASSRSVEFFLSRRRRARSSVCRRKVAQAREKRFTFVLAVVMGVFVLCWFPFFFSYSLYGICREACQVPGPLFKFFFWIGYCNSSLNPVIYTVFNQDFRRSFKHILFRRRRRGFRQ
Test [7] in a line: blockers of RIG-like receptor reporter activation – cell-based, Sendai virus stimulus, luciferase, 10K MLSCN set, TLR/RLR signaling modifier project, primary screen (AID 602276;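 active = inhibition at or above 50% at 10 µM; inactive = inhibition below 50%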;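 also: firefly luciferase from ISG56 promoter only with Renilla not read in this screen; 0% = Sendai virus plus DMSO and 100% = medium plus DMSO without virus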). The note with it: HEK293 RL24 IRF3 luciferase reporter, at 10 µM, stronger effect = higher value. A general note: In a reporter assay the amount or activity of a reporter protein is the signal.
Test [8] is described as follows: TLR3 IRF3 reporter activation blockers – cell-based, poly I:C stimulus, luciferase, 10K MLSCN set, primary screen (AID 602277;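 active = inhibition of the reporter signal at or above 50%; inactive = inhibition below 50%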). The note with it: HEK293-TLR3 RL24 IRF3 luciferase reporter, at 10 µM, stronger effect = higher value.

Calls of active or inactive are those of the source.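 The calls were made as follows, unless noted: active = fluorescence slope after compound addition differing from the mean of all screened samples at 99.7% confidence, in either direction; inactive = the rest.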

As a reminder, the inhibition is the drop in the measured response relative to a control, in per cent.

Turning to `O=C(CSc1nnc(COc2ccc(Cl)cc2)o1)N1CCN(c2ccccc2)CC1`, the cell count in test [1] is 359. Further, the inhibition was -0.5% (inactive) in test [1], -83.8% (inactive) in test [3], 5.53% (inactive) in test [7] and -9% (inactive) in test [8]. For the same molecule, in test [2], the inhibition of aggregation is -18.8% (inactive). Also, the nuclei count was 98.2% in test [2] and 110% in test [3]. Moreover, the fluorescence slope in test [4] was -0.501 (inactive). Further, in test [5], the NADPH fluorescence slope is -3.2e-06 (inactive). For the same molecule, the slope in test [6] was 0.00706 (inactive).
For the molecule `Cc1[nH]nc2c1C(=O)CC(C)(C)C2`, the cell count in test [1] was found to be 416. Besides, the inhibition in test [1] was -4.9% (inactive); in test [3] it was -24.4% (inactive); in test [7], -3.34% (inactive); in test [8], 17.1% (inactive). Also, the inhibition of aggregation in test [2] is -16.7% (inactive). In addition, the nuclei count in test [2] is 118%; in test [3], 117%. The fluorescence slope in test [4] was -0.347 (inactive). Moreover, the NADPH fluorescence slope in test [5] was -1.7e-05 (inactive). In addition, the slope in test [6] is 0.0065 (inactive).
Regarding `O=S(=O)(c1cccs1)N1CCN(C/C=C/c2ccccc2)CC1`, the cell count in test [1] stood at 359. Also, the inhibition is 2.4% (inactive) in test [1], 62.2% (inactive) in test [3], 10.2% (inactive) in test [7] and 9.74% (inactive) in test [8]. Further, in test [2], the inhibition of aggregation was -19.8% (inactive). In addition, the nuclei count in test [2] amounted to 108%; in test [3] it was 94.8%. Also, the fluorescence slope in test [4] is -0.492 (inactive). In addition, in test [5], the NADPH fluorescence slope is -4.5e-05 (inactive). The slope in test [6] was 0.00442 (inactive).
Turning to `Cc1ccc(C)c(S(=O)(=O)n2cnc3ccccc32)c1`, the cell count in test [1] is 262. The inhibition was -5.9% (inactive) in test [1], -42.5% (inactive) in test [3], 14.5% (inactive) in test [7] and 27.4% (inactive) in test [8]. Also, in test [2], the inhibition of aggregation is 17.8% (inactive). Moreover, the results for the nuclei count in test [2] and in test [3] were 79.3% and 108%, respectively. Moreover, the fluorescence slope in test [4] is -0.463 (inactive). For the same molecule, the NADPH fluorescence slope in test [5] was 2.3e-05 (inactive). Besides, the slope in test [6] was 0.00359 (inactive).
`O=C(CSc1nnc2scc(-c3ccccc3)n12)Nc1nsc(-c2ccccc2)n1`: the cell count in test [1] turned out to be 673. The inhibition is -14.1% (inactive) in test [1], 34.5% (inactive) in test [3], 9.78% (inactive) in test [7] and -32.6% (inactive) in test [8]. The inhibition of aggregation in test [2] was 2.8% (inactive). The nuclei count in test [2] is 107%; in test [3] it was 97.5%. Besides, the fluorescence slope in test [4] is -0.381 (inactive). Further, in test [5], the NADPH fluorescence slope was 1.4e-05 (inactive). Also, the slope in test [6] was 0.00626 (inactive).
`COCCCN1C(=O)C(=O)/C(=C(/O)c2ccc(OCC(C)C)cc2C)C1c1cccnc1` (centres undefined): in test [1], the cell count was determined as 299. Besides, the inhibition was -2.4% (inactive) in test [1], -28.7% (inactive) in test [3], 7.86% (inactive) in test [7] and 23.2% (inactive) in test [8]. For the same molecule, in test [2], the inhibition of aggregation was -8.7% (inactive). The values for the nuclei count in test [2] and in test [3] were 109% and 110%, respectively. Further, in test [4], the fluorescence slope is -0.463 (inactive). Besides, the NADPH fluorescence slope in test [5] is 5.8e-06 (inactive). In addition, the slope in test [6] is 0.00417 (inactive).
As for `CCOc1ccc(NC(=O)C(C)Sc2nnc(C)n2C)cc1` (centres undefined), the cell count in test [1] turned out to be 574. Besides, the inhibition was -9.5% (inactive) in test [1], -33.5% (inactive) in test [3], -2.49% (inactive) in test [7] and 20.8% (inactive) in test [8]. Further, the inhibition of aggregation in test [2] is 19.3% (inactive). Further, the nuclei count in test [2] came out at 74.5%; in test [3], 119%. Further, in test [4], the fluorescence slope was -0.591 (inactive). For the same molecule, in test [5], the NADPH fluorescence slope is -1.5e-05 (inactive). Besides, in test [6], the slope is 0.00656 (inactive).
Consider `NC(=O)NC(=O)CSc1cccc(C(F)(F)F)c1`, for which the cell count in test [1] stood at 570. The inhibition in test [1] was -10.9% (inactive); in test [3], -77.3% (inactive); in test [7], 13.4% (inactive); in test [8], 18.2% (inactive). The inhibition of aggregation in test [2] is -3.2% (inactive). In addition, the values for the nuclei count in test [2] and in test [3] were 101% and 123%, respectively. The fluorescence slope in test [4] was -0.51 (inactive). The NADPH fluorescence slope in test [5] is -6.1e-05 (inactive). The slope in test [6] is 0.00622 (inactive).
As to `COc1cc(S(=O)(=O)n2nnc3ccccc32)c(OC)cc1Cl`, the cell count in test [1] amounted to 629. Besides, the inhibition in test [1] was -3.3% (inactive); in test [3] it was -51.9% (inactive); in test [7] it was 13.5% (inactive); in test [8], -7.7% (inactive). Further, the inhibition of aggregation in test [2] is -68.5% (inactive). In addition, the nuclei count in test [2] worked out at 93%; in test [3], 122%. For the same molecule, the fluorescence slope in test [4] was -0.382 (inactive). For the same molecule, the NADPH fluorescence slope in test [5] was 3.8e-05 (inactive). Besides, the slope in test [6] was 0.00868 (inactive).
Consider `COc1cccc(-c2cc(C(=O)N3CCc4ccccc4C3)no2)c1`, for which the cell count in test [1] is 550. Moreover, the inhibition in test [1] is -17% (inactive); in test [3], 18.5% (inactive); in test [7], -3.65% (inactive); in test [8] it was 13.4% (inactive). For the same molecule, the inhibition of aggregation in test [2] is 1% (inactive). The results for the nuclei count in test [2] and in test [3] were 111% and 99.8%, respectively. For the same molecule, the fluorescence slope in test [4] is -0.445 (inactive). Further, in test [5], the NADPH fluorescence slope was 7.7e-06 (inactive). In addition, the slope in test [6] was 0.0069 (inactive).
With `CC(=O)Nc1c(C(=O)C2CC2)oc2ccccc12`, the cell count in test [1] worked out at 514. Further, the inhibition in test [1] is 2.2% (inactive); in test [3], -8.1% (inactive); in test [7], -3.28% (inactive); in test [8] it was 2.69% (inactive). In test [2], the inhibition of aggregation is -10.5% (inactive). The nuclei count in test [2] is 102%; in test [3], 117%. Besides, the fluorescence slope in test [4] was -0.448 (inactive). Moreover, the NADPH fluorescence slope in test [5] was -2.5e-05 (inactive). In test [6], the slope was 0.00698 (inactive).
Turning to `COc1ccc(S(=O)(=O)Nc2ccccc2OC)cc1C`, in test [1], the cell count was 471. The inhibition in test [1] is -3.3% (inactive); in test [3] it was -26.6% (inactive); in test [7], 16.7% (inactive); in test [8] it was 27.5% (inactive). Further, in test [2], the inhibition of aggregation was 0.3% (inactive). Moreover, the nuclei count is 96.5% in test [2] and 110% in test [3]. Further, the fluorescence slope in test [4] is -0.459 (inactive). Further, the NADPH fluorescence slope in test [5] is 1.9e-05 (inactive). Besides, in test [6], the slope is 0.00608 (inactive).
Consider `Cn1nnc2cc(C(=O)N3CCCCCC3)ccc21`, for which the cell count in test [1] stood at 933. The inhibition was 2.7% (inactive) in test [1], -5.7% (inactive) in test [3], -1.25% (inactive) in test [7] and 12.6% (inactive) in test [8]. In addition, the inhibition of aggregation in test [2] is -9% (inactive). In addition, the figures for the nuclei count in test [2] and in test [3] were 105% and 107%, respectively. Further, the fluorescence slope in test [4] is -0.478 (inactive). The NADPH fluorescence slope in test [5] is -4.7e-05 (inactive). The slope in test [6] is 0.00659 (inactive).
For `O=C(Nc1ccccc1)N1CCC(c2ccccc2)C1` (centres undefined), the cell count in test [1] is 331. Further, the inhibition in test [1] is 23.5% (inactive); in test [3], 13.1% (inactive); in test [7] it was -49.3% (inactive); in test [8], -82.3% (inactive). For the same molecule, the inhibition of aggregation in test [2] was 3% (inactive). Further, the nuclei count in test [2] turned out to be 101%; in test [3] it was 103%. For the same molecule, the fluorescence slope in test [4] is -0.481 (inactive). In test [5], the NADPH fluorescence slope is -9.5e-06 (inactive). Besides, in test [6], the slope was 0.00694 (inactive).
